Source: PubChem BioAssay (EPA / NIEHS)
More than one record can exist for a structure, and the calls need not agree. The source made the active and inactive calls. Rule for the calls: active = hit-call score of the fitted dose curve at least 0.9, where 1 is the maximum; inactive = score below 0.9.

Experiment: ATG_ISRE_CIS: Attagene CIS-FACTORIAL HepG2 Assay for human Interferon Regulatory Factor 1 (IRF1) binding to an Interferon-Stimulated Response Element (ISRE) (AID 2282948)
Settings: HepG2 ISRE cis-reporter (Attagene), mRNA transcription readout; actives raise or lower the signal
Method: ATG_CIS is a cell-based, multiplexed-readout assay that uses HepG2, a human liver cell line, with measurements taken at 24 hours after chemical dosing in a 24-well plate.ATG_ISRE_CIS is one of 52 assay component(s) measured or calculated from the ATG_CIS assay. It is designed to make measurements of mRNA induction, a form of inducible reporter, as detected with fluorescence intensity signals by Reverse transcription polymerase chain reaction (RT-PCR) and Capillary electrophoresis technology.Data from the assay component ATG_ISRE_CIS was analyzed into 1 assay endpoint. This assay endpoint, ATG_ISRE_CIS, was analyzed with bidirectional fitting relative to DMSO as the negative control and baseline of activity. Using a type of inducible reporter, measures of mRNA for gain or loss-of-signal activity can be used to understand the reporter gene at the transcription factor-level as they relate to the gene IRF1. Furthermore, this assay endpoint can be referred to as a primary readout, because this assay has produced multiple assay endpoints where this one serves a reporter gene function. To generalize the intended target to other relatable targets, this assay endpoint is annotated to the dna binding intended target family, where the subfamily is interferon regulatory factors.
Human liver HepG2 cells are transiently transfected with multiple reporter transcription units (MRTUs) in 6-well plates using FuGene 6 reagent (Roche; 3 ml FuGene/1 mg DNA). The MRTU constructs are regulated by a cis-regulating element (promoter). […] A major difference between the CIS and TRANS system is that in CIS activities of endogenous TFs are measured, whereas the TRANS assay evaluates changes in activities of exogenous, chimeric NR-Gal4 proteins. […] At the end of 24 hour incubation, total RNA was isolated using TriZol reagent (Invitrogen). The isolated RNA is then reverse-transcribed using oligo(dT) primer and Mo-MLV reverse transcriptase (Invitrogen) with DNAse I (Ambion) treatment for 30 min. The one-tenth of the produced cDNA was amplified by PCR using Taq DNA polymerase (Invitrogen) and two reporter sequence-specific primers. The PCR products were fluorescently labeled by primer extension with 6-arboxyfluorescein (6-FAM) 5'-labeled reporter sequence-specific primer (2 min at 95 C, 20 s at 68 C and 10 min at 72 C) and these products were digested with 5U of HpaI (New England Biolabs) for 2h at 37 C. The fragments were purified using Qiaquick PCR columns (Qiagen), analyzed on an ABI 3130xL genetic analyzer (Applied Biosystems) with peak positions identified by using a set of X-rhodamine (ROX)-labeled MapMarker1000 molecular weight standards (BioVentures). The raw capillary electrophoresis data was processed using Attagraph software (Attagene).

SMILES	outcome	AC50
CC(C)(O)c1ccc(CNC(=O)c2cccnc2Oc2ccc(F)cc2)cc1	inactive	
CC(C)c1cccc(C(C)C)c1	inactive	
c1ccc2occc2c1	inactive	
CO[C@@H]1COCC[C@@H]1N[C@@H]1CC[C@@](C(=O)N2CCc3ncc(C(F)(F)F)cc3C2)(C(C)C)C1	inactive	
CCOCCOCCO	inactive	
COC(=O)CCCC(=O)OC	inactive	
CN(C)C(=O)NC1(c2ccccc2)CCN(CCC[C@]2(c3ccc(Cl)c(Cl)c3)CCCN(C(=O)c3ccccc3)C2)CC1	inactive	
CC(=O)S[C@H](C(=O)N[C@H]1Cc2ccccc2[C@H]2CCC[C@@H](C(=O)O)N2C1=O)C(C)C	inactive	
CC(COCC(C)OC(=O)c1ccccc1)OC(=O)c1ccccc1 (stereo unspecified)	inactive	
C=CCCCCCCCCCCCC	inactive	
S=c1[nH]c2ccccc2s1		41.8 µM (active)
NC=O	inactive	
CC1(C)C(=O)NC(=O)N1CO	inactive	
CCCCCCCC(=O)OC	inactive	
CS(=O)(=O)c1ccc([C@@H](C[C@H]2CCC(=O)C2)C(=O)Nc2cnccn2)cc1Cl	inactive	
Cc1c(C)c2c(c(C)c1O)CCC(C)(COc1ccc(CC3SC(=O)NC3=O)cc1)O2 (stereo unspecified)	inactive	
NC(=Nc1ccccc1)Nc1ccccc1		5.79 µM (active)
CC(=O)OCC(COC(C)=O)OC(C)=O	inactive	
Nc1nc(Cl)nc2c1ncn2[C@H]1C[C@H](O)[C@@H](CO)O1	inactive	
Cc1occc(=O)c1O	inactive	

SMILES	outcome	AC50
C/C=C/c1ccc(OC)cc1	inactive	
CC(C)(C)c1ccccc1	inactive	
Nc1nc(=S)c2[nH]cnc2[nH]1	inactive	
O=Cc1ccccc1C=O	inactive	
CC(N)=O	inactive	
O=NO	inactive	
O=C1O[C@H]([C@H](O)CO)C(O)=C1O	inactive	
OCC(CO)n1cnc(-c2ccc(F)cc2)c1-c1ccnc(Oc2ccccc2)n1	inactive	
CCCCCCCCCC[N+](C)(C)[O-]	inactive	
CC(=O)OC1CC(C)OC(C)O1 (stereo unspecified)	inactive	
O=C1OC(c2ccc(O)cc2)(c2ccc(O)cc2)c2ccccc21		70.1 µM (active)
O=C(N[C@@H](c1ccccc1)[C@@H]1CCCCN1)c1cccc(C(F)(F)F)c1Cl	inactive	
Cc1cn([C@H]2C=C[C@@H](CO)O2)c(=O)[nH]c1=O	inactive	
CCCCOC(=O)CCCCC(=O)OCCCC	inactive	
Cn1cnc2c1c(=O)[nH]c(=O)n2C	inactive	
CCCCC(CC)COP(=O)(OCC(CC)CCCC)OCC(CC)CCCC (stereo unspecified)	inactive	
CC(=O)O	inactive	
CCC(C)N(C)C(=O)c1cc2ccccc2c(-c2ccccc2Cl)n1 (stereo unspecified)		89 µM (active)
CN(C)C(=O)NC1(c2ccccc2)CCN(CC[C@@]2(c3ccc(F)c(F)c3)CN(C(=O)c3ccccc3)CCO2)CC1	inactive	
CC(=O)O[C@]1(C(C)=O)CC[C@H]2[C@@H]3C=C(Cl)C4=CC(=O)[C@@H]5C[C@@H]5[C@]4(C)[C@H]3CC[C@@]21C	inactive	77.5 µM (active)
